Consider 23 molecules from PubChem BioAssay (NCATS).

Structures are written as SMILES. Inconclusive results are not listed. Values without a mark were called inactive. Calls of active or inactive are those of the source. Calls follow the shape of the dose curve; as a rule, active = well fitted inhibition curve with a large enough effect; inconclusive = small, poorly fitted or top-dose-only effect; inactive = flat fitted curve, though single readings scatter.

Assay [1] can be described thus: Drug repurposing screens with cells derived from glioblastoma tumor samples (AID 1345199). Also: nearly all actives have a fitted effect of over 40% in size. The note with it: GBM patient neurospheres viability, ATP luminescence, 48 h. Put shortly:
(§1)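 Four patient lines of CD133+ GBM neurospheres were screened at several concentrations; hits were retested in those lines plus three slower-growing GBM lines, using 48-hour treatment and ATP-based viability.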

The next assay relates to astro (control astrocytes). Described as above. As to conditions: viability, ATP luminescence, 48 h; series mostly up to 45.9 µM. Put shortly:
as §1

Setting [2] is: at 45.9 µM (top of the series), tumour line B.
Where [3] appears, read: at 45.9 µM (top of the series), tumour line D.
Where [4] appears, read: at 46.1 µM (top of the series), tumour line C.
[5] abbreviates: at 20 µM (top of the series), tumour line C.
% is scaled to controls: 0 for no effect and ±100 for the full control effect; potency is read from the fitted curve at half-maximal effect.

`CCCCCCCCCCCCCCCCCC[N+](C)(C)CCC[Si](OC)(OC)OC`: the figures for the activity, negative = cell killing in assay [1] (setting [2]), in assay [1] (setting [3]) and in assay [1] (setting [4]) were -16.4%, -4.63% and -7.69%, respectively. Further, the Potency entry in the assay on astro is “inactive”.

For `O=[N+]([O-])O[C@@H]1CO[C@H]2[C@@H]1OC[C@@H]2O`, the activity, negative = cell killing is -16.9% in assay [1] (setting [2]); -5.25% in assay [1] (setting [3]); -36.5% in assay [1] (at 46 µM (top of the series), tumour line A). In addition, the Potency entry with astro was “inactive”.

As for `CCOC(=O)[C@H](CS)NCCN[C@@H](CS)C(=O)OCC`, the activity, negative = cell killing in assay [1] (setting [2]) was -15.2%; in assay [1] (setting [3]) it was -8.47%; in assay [1] (setting [4]), -15.5%. Besides, the Potency entry with astro is “inactive”.

Turning to `CO[C@H]1C[C@H](O[C@@H]2/C(C)=C/C[C@@H]3C[C@@H](C[C@]4(CC[C@H](C)[C@@H](C5CCCCC5)O4)O3)OC(=O)[C@@H]3C=C(C)/C(=N/O)[C@H]4OC/C(=C\C=C\[C@@H]2C)[C@]43O)O[C@@H](C)[C@@H]1O`, the activity, negative = cell killing in assay [1] (setting [4]) was -8.72%. Also, the Potency in assay [1] (tumour line A) was 10 µM (active); in assay [1] (tumour line D) it was 20 µM (active). Further, in the assay on astro, the Potency result was “inactive”.

Turning to `CN(C)CCC(O)(c1ccccc1)c1ccccc1Cl` (configuration not stated), the activity, negative = cell killing is -11.1% in assay [1] (setting [2]) and -17.6% in assay [1] (setting [4]). Also, in assay [1] (tumour line A), the Potency is 11.2 µM (active). The Potency result with astro is “inactive”.

For `COc1ccc2cc([C@H](C)CO)ccc2c1`, the activity, negative = cell killing was -14.5% in assay [1] (setting [2]), 4.49% in assay [1] (setting [3]) and -21.2% in assay [1] (setting [4]). Further, the Potency entry with astro is “inactive”.

Regarding `Cc1cccc(C)c1NC(=O)NC1=CCCN1C`, the activity, negative = cell killing is -5.38% in assay [1] (setting [2]), -0.755% in assay [1] (setting [3]) and 0.0506% in assay [1] (setting [4]). Further, the Potency entry in the assay on astro was “inactive”.

Turning to `c1ccc2c(c1)OCC(CN1CCCCC1)O2` (configuration not stated), the values for the activity, negative = cell killing in assay [1] (setting [2]), in assay [1] (setting [3]) and in assay [1] (setting [4]) were 0.315%, -10.7% and -13%, respectively. For the same molecule, the Potency result in the assay on astro was “inactive”.

For the molecule `C=CCN1CCCC1CNC(=O)c1cc(S(N)(=O)=O)cc(OC)c1OC` (configuration not stated), the activity, negative = cell killing in assay [1] (setting [2]) was -7.52%; in assay [1] (setting [3]) it was -19.4%. The Potency in assay [1] (tumour line A) was 35.5 µM (active). Besides, the Potency entry in the assay with astro was “inactive”.

With `CCOC(=O)Cc1ccc(-c2ccccc2)cc1`, the activity, negative = cell killing in assay [1] (setting [2]) is -6.74%; in assay [1] (setting [3]), -7.57%; in assay [1] (setting [4]), 36.2%. Further, in the assay on astro, the Potency entry was “inactive”.

`C[Se]CC[C@H](N)C(=O)O`: the activity, negative = cell killing in assay [1] (setting [2]) is -12.9%; in assay [1] (setting [3]) it was -0.664%; in assay [1] (setting [4]), -22.8%. Moreover, the Potency result in the assay on astro is “inactive”.

For the molecule `C=CC[N+]1([C@H]2C[C@H]3[C@@H]4CC[C@H]5C[C@H](O)[C@@H](N6CCOCC6)C[C@]5(C)[C@H]4CC[C@]3(C)[C@H]2OC(C)=O)CCCC1`, the activity, negative = cell killing in assay [1] (setting [2]) is -3.03%; in assay [1] (setting [3]), -12.4%; in assay [1] (setting [4]) it was -21.7%. For the same molecule, in the assay with astro, the Potency result is “inactive”.

Turning to `O=C(CCCCCCCCCCCCC1CCCC1)Nc1ccc(S(=O)(=O)c2ccc(NC(=O)CCCCCCCCCCCCC3CCCC3)cc2)cc1`, the values for the activity, negative = cell killing in assay [1] (setting [2]), in assay [1] (setting [3]) and in assay [1] (setting [4]) were 0.38%, -17.2% and -32.4%, respectively. Further, the Potency entry in the assay with astro was “inactive”.

Turning to `CNCC(=O)N[C@@H](CCCN=C(N)N)C(=O)N[C@H](C(=O)N[C@@H](Cc1ccc(O)cc1)C(=O)N[C@H](C(=O)N[C@@H](Cc1cnc[nH]1)C(=O)N1CCC[C@H]1C(=O)N[C@@H](C)C(=O)O)C(C)C)C(C)C`, the values for the activity, negative = cell killing in assay [1] (setting [2]), in assay [1] (setting [3]) and in assay [1] (setting [4]) were -7.12%, -7.19% and -6.49%, respectively. In addition, the Potency result with astro is “inactive”.

For the molecule `CC(C)CN(C[C@@H](O)[C@H](Cc1ccccc1)NC(=O)O[C@@H]1CCOC1)S(=O)(=O)c1ccc(N)cc1`, the activity, negative = cell killing in assay [1] (setting [2]) was -6.03%; in assay [1] (setting [3]) it was -14.3%; in assay [1] (setting [4]), -3.48%. Further, in the assay on astro, the Potency entry is “inactive”.

Take `CCCCC/C=C\C/C=C\C/C=C\CCCCC(=O)O`: the activity, negative = cell killing in assay [1] (setting [2]) was -11.2%; in assay [1] (setting [3]), 2.8%; in assay [1] (setting [4]) it was 1.83%. Also, the Potency entry in the assay on astro was “inactive”.

In the case of `O=C1c2ccccc2C(=O)C1c1ccc(Cl)cc1`, the activity, negative = cell killing in assay [1] (setting [2]) is -10.4%; in assay [1] (setting [3]), -11.7%; in assay [1] (setting [4]) it was -10.5%. The Potency result with astro was “inactive”.

As to `Oc1ccc(Cl)c2c1CCC2`, the activity, negative = cell killing in assay [1] (setting [2]) is -12.8%; in assay [1] (setting [3]) it was -3.41%; in assay [1] (setting [4]), -12.7%. Further, the Potency entry with astro was “inactive”.

Regarding `CCN(CC)CCOc1ccccc1OC`, the activity, negative = cell killing in assay [1] (setting [2]) is 5.43%; in assay [1] (setting [3]), -13.8%; in assay [1] (setting [4]) it was -28.2%. Besides, the Potency entry in the assay with astro was “inactive”.

Consider `CCCCCCCCCCCC(=O)OC[C@@H](O)C1OC[C@H](O)[C@H]1O` (some centres not stated), for which the activity, negative = cell killing in assay [1] (setting [2]) is -6.52%; in assay [1] (setting [3]), -10.2%; in assay [1] (setting [4]), -22.6%. The Potency result with astro was “inactive”.

With `CC(C)(C)NC[C@H](O)COc1ccccc1C1CCCC1`, the activity, negative = cell killing in assay [1] (setting [5]) is 19%. The results for the Potency in assay [1] (tumour line A) and in assay [1] (tumour line D) were 4.47 µM (active) and 12.6 µM (active), respectively. In the assay with astro, the Potency result was “inactive”.

In the case of `CCc1ncnc2cc(OC)c(OC)cc12`, the activity, negative = cell killing in assay [1] (setting [2]) is -18.2%; in assay [1] (setting [3]) it was -1.42%; in assay [1] (setting [4]), -14.3%. Further, in the assay on astro, the Potency result is “inactive”.

Consider `Cn1nnnc1SCC1=C(C(=O)O)N2C(=O)[C@@H](NC(=O)[C@H](O)c3ccccc3)[C@H]2SC1`, for which the activity, negative = cell killing in assay [1] (setting [5]) was -9.7%; in assay [1] (at 21.2 µM (top of the series), tumour line B) it was -12.5%; in assay [1] (at 21.2 µM (top of the series), tumour line D), -10.9%. Also, the Potency entry with astro was “inactive”.
